# Unmarked numbers belong to inactive results.
# System: Caenorhabditis elegans dauer (daf-2(e1370))
# Assay: proportion of mobile C. elegans dauer larvae relative to DMSO control (fraction of DMSO control); higher = more viable, less nematicidal, active = 0.63 or less; extreme values may be limits of the assay
# Details: 60 µM; 5 days; temperature: 20 °C
# Protocol: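 DODA library (846 commercial 1,3,4- and 1,2,4-oxadiazole compounds plus commercial nematicide controls) screened at a single dose of 60 µM (0.6% DMSO) in 96-well plates, two biological replicates. Read-outs: C. elegans N2 L1 survival/reproduction score at day 6, 20 °C (0: 0-10 worms, 1: 11-20, 2: 21-50, 3: >50, 4: overgrown/starved). C. elegans daf-2 dauer, D. dipsaci and M. hapla J2 mobility at day 5, 20 °C, and P. penetrans mobility at day 5, 20 °C, each relative to DMSO controls. M. hapla egg hatching at day 12, 25 °C, relative to the mean of 8 DMSO wells on the same plate.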
row,Structure (SMILES),proportion of mobile C. elegans dauer larvae
1,CC[C@H](C)[C@H]1O[C@]2(C=C[C@@H]1C)C[C@@H]1C[C@@H](C/C=C(\C)[C@@H](O[C@H]3C[C@H](OC)[C@@H](O[C@H]4C[C@H](OC)[C@@H](O)[C@H](C)O4)[C@H](C)O3)[C@@H](C)/C=C/C=C3\CO[C@@H]4[C@H](O)C(C)=C[C@@H](C(=O)O1)[C@]34O)O2.CO[C@H]1C[C@H](O[C@H]2[C@H](C)O[C@@H](O[C@@H]3/C(C)=C/C[C@@H]4C[C@@H](C[C@]5(C=C[C@H](C)[C@@H](C(C)C)O5)O4)OC(=O)[C@@H]4C=C(C)[C@@H](O)[C@H]5OC/C(=C\C=C\[C@@H]3C)[C@]54O)C[C@@H]2OC)O[C@@H](C)[C@@H]1O [abamectin],0.242 (active)
2,CC(C)NC(=O)N1CC(=O)N(c2cc(Cl)cc(Cl)c2)C1=O [iprodione],1
3,O=C(NCCc1ncc(C(F)(F)F)cc1Cl)c1ccccc1C(F)(F)F [fluopyram],0 (active)
4,CNC(=O)O/N=C(\SC)C(=O)N(C)C [oxamyl],1
